ChEMBL document CHEMBL1961873, “Compounds: GSK PKIS; Assays: Nanosyn kinase panel” (2012)

What was measured:
[1] = test system: Tyrosine-protein kinase ABL1 (Homo sapiens), P00519 [T315I]; conditions: at 1 µM
[2] = test system: Tyrosine-protein kinase ABL1 (Homo sapiens), P00519 [Y253F]; conditions: at 0.1 µM
[3] = test system: Tyrosine-protein kinase ABL1 (Homo sapiens), P00519 [Y253F]; conditions: at 1 µM
[4] = target: Tyrosine-protein kinase ABL1 (Homo sapiens) (UniProt P00519); conditions: at 0.1 µM
[5] = target: Tyrosine-protein kinase ABL1 (Homo sapiens) (UniProt P00519); conditions: at 1 µM
[6] = target: ALK tyrosine kinase receptor (Homo sapiens) (UniProt Q9UM73); conditions: at 0.1 µM
[7] = target: ALK tyrosine kinase receptor (Homo sapiens) (UniProt Q9UM73); conditions: at 1 µM
[8] = target: Tyrosine-protein kinase ABL2 (Homo sapiens) (UniProt P42684); conditions: at 0.1 µM
[9] = target: Tyrosine-protein kinase ABL2 (Homo sapiens) (UniProt P42684); conditions: at 1 µM
[10] = target: Tyrosine-protein kinase receptor UFO (Homo sapiens) (UniProt P30530); conditions: at 0.1 µM
[11] = target: Tyrosine-protein kinase receptor UFO (Homo sapiens) (UniProt P30530); conditions: at 1 µM
[12] = target: Tyrosine-protein kinase Blk (Homo sapiens) (UniProt P51451); conditions: at 0.1 µM
[13] = target: Tyrosine-protein kinase Blk (Homo sapiens) (UniProt P51451); conditions: at 1 µM
[14] = target: T1, Cytoplasmic tyrosine-protein kinase BMX (Homo sapiens) (UniProt P51813); conditions: at 0.1 µM
T1 sequence (whole entry): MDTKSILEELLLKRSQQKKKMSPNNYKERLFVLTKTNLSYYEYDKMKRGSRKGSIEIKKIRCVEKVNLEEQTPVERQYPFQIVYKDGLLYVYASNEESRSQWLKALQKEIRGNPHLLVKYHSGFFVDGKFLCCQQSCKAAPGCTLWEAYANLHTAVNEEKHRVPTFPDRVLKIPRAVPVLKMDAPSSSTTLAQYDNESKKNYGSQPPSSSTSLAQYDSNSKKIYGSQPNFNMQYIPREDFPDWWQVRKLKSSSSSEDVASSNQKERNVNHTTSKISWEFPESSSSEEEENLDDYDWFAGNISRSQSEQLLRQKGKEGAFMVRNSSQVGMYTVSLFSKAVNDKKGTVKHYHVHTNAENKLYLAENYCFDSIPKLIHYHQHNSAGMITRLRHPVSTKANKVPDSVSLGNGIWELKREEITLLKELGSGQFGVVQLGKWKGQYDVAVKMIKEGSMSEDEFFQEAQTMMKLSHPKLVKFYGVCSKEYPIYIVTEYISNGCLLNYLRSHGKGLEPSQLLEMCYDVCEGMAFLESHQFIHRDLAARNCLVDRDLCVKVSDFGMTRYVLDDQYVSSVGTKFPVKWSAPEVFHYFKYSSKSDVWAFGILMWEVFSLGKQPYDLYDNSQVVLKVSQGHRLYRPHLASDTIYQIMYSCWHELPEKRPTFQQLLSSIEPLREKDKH

[15] = target: T1, Cytoplasmic tyrosine-protein kinase BMX (Homo sapiens); conditions: at 1 µM
[16] = target: Protein-tyrosine kinase 6 (Homo sapiens) (UniProt Q13882); conditions: at 0.1 µM
[17] = target: Protein-tyrosine kinase 6 (Homo sapiens) (UniProt Q13882); conditions: at 1 µM
[18] = target: Tyrosine-protein kinase BTK (Homo sapiens) (UniProt Q06187); conditions: at 0.1 µM
[19] = target: Tyrosine-protein kinase BTK (Homo sapiens) (UniProt Q06187); conditions: at 1 µM
[20] = target: Tyrosine-protein kinase CSK (Homo sapiens) (UniProt P41240); conditions: at 0.1 µM;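 note: value given is the averaged percent inhibition of CSK kinase activity, from the GSK PKIS kinase inhibitor set screening panel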
Sequence of Tyrosine-protein kinase CSK (Homo sapiens) (P41240 2-450 limits assumed): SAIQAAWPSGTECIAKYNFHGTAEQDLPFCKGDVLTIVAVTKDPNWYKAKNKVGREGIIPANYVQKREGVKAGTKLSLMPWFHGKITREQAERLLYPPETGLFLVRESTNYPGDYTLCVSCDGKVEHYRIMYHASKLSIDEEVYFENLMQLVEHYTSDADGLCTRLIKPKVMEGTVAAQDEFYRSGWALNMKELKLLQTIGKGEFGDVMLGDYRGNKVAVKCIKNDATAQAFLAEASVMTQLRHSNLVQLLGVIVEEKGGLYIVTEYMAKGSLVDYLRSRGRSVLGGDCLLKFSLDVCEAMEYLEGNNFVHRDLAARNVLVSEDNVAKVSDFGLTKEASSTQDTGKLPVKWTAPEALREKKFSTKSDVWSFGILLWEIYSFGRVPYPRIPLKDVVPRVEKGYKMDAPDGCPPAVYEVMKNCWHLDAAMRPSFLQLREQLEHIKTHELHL

Sequence of Tyrosine-protein kinase Blk (Homo sapiens) (P51451 2-505 limits assumed): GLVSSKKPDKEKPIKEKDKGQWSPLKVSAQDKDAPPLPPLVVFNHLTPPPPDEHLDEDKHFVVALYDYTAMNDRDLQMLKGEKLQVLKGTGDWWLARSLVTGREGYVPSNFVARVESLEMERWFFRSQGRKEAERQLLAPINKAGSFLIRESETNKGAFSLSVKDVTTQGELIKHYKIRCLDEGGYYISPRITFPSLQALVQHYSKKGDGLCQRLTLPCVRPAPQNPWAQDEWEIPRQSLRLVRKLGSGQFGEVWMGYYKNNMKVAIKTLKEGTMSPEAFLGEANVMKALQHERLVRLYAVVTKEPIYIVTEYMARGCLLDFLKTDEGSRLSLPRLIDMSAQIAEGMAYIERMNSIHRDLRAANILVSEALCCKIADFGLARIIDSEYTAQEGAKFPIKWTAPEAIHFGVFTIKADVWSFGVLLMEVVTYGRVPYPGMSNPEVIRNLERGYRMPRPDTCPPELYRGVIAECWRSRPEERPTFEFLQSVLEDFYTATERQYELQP
Sequence of Protein-tyrosine kinase 6 (Homo sapiens) (Q13882 whole entry, looked up): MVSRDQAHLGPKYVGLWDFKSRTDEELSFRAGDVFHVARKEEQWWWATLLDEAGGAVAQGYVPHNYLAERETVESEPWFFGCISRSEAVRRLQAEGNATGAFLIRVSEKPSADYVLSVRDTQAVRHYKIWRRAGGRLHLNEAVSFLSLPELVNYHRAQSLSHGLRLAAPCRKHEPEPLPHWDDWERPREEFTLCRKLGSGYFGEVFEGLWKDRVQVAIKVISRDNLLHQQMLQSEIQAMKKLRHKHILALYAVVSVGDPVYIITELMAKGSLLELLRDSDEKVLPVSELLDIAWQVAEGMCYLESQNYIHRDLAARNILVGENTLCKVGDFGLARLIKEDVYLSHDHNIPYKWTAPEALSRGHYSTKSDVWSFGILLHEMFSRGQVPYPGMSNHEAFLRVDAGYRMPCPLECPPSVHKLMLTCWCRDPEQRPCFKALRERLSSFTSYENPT
Sequence of Tyrosine-protein kinase receptor UFO (Homo sapiens) (P30530 whole entry): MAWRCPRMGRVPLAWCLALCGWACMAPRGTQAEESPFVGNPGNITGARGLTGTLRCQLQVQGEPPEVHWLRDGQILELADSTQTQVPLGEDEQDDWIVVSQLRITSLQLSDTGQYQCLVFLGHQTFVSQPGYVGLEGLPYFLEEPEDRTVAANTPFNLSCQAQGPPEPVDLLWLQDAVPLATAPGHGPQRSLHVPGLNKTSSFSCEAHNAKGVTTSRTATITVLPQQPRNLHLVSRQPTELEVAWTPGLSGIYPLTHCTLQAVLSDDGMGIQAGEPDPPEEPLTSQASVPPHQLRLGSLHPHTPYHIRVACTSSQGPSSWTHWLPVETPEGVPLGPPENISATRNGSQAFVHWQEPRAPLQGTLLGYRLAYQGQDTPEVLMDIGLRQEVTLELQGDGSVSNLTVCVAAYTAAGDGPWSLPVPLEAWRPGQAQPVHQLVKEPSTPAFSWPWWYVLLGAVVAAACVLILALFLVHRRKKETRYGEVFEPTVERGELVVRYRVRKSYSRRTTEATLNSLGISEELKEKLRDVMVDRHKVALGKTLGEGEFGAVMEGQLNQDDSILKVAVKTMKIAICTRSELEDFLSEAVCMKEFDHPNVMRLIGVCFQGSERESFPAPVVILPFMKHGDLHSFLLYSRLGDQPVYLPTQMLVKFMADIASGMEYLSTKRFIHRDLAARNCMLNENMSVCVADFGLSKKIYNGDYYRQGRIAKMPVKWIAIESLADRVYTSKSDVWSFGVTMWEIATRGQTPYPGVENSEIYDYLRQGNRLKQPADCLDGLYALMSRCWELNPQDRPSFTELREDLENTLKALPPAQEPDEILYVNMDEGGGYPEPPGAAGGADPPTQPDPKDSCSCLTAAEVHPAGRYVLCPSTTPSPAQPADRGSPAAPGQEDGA
Sequence of ALK tyrosine kinase receptor (Homo sapiens) (Q9UM73 19-1620 limits assumed): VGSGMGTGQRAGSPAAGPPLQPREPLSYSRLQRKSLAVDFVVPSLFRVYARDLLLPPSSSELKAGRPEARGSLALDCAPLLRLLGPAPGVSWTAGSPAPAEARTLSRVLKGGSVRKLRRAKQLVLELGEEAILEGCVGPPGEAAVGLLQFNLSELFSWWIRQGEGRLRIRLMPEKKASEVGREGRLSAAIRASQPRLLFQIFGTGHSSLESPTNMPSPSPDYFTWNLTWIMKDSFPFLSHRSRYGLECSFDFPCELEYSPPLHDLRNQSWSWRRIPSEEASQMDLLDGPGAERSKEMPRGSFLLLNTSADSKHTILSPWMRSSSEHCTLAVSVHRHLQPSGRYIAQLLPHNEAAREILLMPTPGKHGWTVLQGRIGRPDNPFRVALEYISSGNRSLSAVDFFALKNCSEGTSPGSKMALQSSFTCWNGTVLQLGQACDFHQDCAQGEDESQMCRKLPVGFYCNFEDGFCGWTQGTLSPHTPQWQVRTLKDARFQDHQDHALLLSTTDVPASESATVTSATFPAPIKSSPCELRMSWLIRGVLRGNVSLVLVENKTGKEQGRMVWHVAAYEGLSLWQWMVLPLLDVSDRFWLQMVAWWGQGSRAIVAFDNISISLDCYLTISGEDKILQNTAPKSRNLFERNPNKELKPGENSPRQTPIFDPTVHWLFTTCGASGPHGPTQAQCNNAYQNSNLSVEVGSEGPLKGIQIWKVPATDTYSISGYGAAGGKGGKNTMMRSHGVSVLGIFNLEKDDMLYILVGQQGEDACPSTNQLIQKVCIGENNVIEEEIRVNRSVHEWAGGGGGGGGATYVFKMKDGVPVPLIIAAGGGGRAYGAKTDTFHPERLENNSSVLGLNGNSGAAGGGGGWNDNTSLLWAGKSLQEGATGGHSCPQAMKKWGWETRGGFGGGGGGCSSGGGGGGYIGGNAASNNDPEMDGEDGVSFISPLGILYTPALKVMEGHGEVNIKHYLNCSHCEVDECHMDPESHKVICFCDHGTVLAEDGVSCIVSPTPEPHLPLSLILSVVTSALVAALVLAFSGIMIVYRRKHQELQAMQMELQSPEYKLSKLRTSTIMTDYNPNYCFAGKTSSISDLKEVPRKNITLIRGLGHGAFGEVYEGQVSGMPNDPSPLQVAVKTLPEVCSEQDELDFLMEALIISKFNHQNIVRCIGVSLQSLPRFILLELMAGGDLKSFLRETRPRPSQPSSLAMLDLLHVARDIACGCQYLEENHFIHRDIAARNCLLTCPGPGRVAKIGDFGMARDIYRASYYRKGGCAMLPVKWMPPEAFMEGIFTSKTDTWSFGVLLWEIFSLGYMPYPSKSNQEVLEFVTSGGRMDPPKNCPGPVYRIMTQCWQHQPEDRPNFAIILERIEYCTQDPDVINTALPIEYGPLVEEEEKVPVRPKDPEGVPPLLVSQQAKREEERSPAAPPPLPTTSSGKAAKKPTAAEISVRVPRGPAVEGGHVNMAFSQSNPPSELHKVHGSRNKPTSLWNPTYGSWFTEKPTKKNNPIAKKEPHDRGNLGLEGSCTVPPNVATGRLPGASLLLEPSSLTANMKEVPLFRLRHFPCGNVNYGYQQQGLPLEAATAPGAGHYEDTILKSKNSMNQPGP
Sequence of Tyrosine-protein kinase ABL2 (Homo sapiens) (P42684 whole entry): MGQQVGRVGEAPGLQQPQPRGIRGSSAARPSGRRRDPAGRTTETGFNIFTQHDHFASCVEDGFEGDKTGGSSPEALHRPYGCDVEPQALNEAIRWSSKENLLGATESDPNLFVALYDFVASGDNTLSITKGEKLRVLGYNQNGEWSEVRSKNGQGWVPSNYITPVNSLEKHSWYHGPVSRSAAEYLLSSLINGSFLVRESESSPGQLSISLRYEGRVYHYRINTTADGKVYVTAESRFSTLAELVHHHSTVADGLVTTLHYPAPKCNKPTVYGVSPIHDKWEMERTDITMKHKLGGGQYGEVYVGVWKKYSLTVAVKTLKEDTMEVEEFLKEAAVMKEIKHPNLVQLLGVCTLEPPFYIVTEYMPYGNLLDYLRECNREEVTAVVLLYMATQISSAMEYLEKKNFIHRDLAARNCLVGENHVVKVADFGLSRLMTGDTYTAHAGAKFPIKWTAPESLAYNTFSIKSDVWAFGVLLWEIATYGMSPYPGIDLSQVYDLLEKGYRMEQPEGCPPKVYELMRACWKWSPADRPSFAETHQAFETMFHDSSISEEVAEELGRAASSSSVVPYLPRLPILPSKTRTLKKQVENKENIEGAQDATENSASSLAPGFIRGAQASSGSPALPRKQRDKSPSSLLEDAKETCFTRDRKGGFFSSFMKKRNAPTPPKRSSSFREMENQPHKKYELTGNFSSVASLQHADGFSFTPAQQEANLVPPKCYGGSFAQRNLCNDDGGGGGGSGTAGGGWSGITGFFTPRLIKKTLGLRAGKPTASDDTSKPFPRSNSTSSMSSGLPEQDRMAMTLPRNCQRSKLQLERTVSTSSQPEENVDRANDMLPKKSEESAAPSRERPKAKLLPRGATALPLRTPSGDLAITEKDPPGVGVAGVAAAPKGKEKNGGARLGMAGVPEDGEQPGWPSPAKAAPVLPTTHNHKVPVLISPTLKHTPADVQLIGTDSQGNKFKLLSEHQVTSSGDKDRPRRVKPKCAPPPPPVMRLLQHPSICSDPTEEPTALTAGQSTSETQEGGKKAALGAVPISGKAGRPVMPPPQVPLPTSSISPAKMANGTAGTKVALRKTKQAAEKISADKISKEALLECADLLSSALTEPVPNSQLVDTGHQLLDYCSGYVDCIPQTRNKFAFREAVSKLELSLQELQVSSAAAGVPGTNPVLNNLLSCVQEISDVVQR

Row | SMILES | inhibition [1] | inhibition [2] | inhibition [3] | inhibition [4] | inhibition [5] | inhibition [6] | inhibition [7] | inhibition [8] | inhibition [9] | inhibition [10] | inhibition [11] | inhibition [12] | inhibition [13] | inhibition [14] | inhibition [15] | inhibition [16] | inhibition [17] | inhibition [18] | inhibition [19] | inhibition [20]
1 | COc1cc(C=NNc2ncnc3c2cnn3Cc2ccccc2)ccc1O | 61.6% | 52.2% | 90.8% | 40.6% | 71.9% | -4.96% | -2.43% | 20.3% | 49.2% | 5.07% | 6.34% | 0.65% | 23.8% | 2.02% | 16.9% | -4.22% | -0.85% | -1.51% | -0.27% | -6.66%
2 | Cc1cc(-c2ccco2)cc(C)c1/C=C/c1cncc(-c2nn[nH]n2)c1 | 2.45% | 1.92% | 4.15% | 2.83% | 4.58% | 2.41% | 2.74% | 2.77% | 8.69% | 0.06% | 1.57% | 1.51% | 9% | 0.7% | 2.83% | 0.11% | 3.58% | 0.68% | 1.5% | 0.88%
3 | COc1cccc(COc2cc(-n3cnc4ccccc43)sc2C(N)=O)c1 | 0.66% | -1.91% | 2.67% | -2.41% | 0.81% | -0.33% | 2.9% | -0.24% | 0.86% | 0.14% | -0.71% | 0.3% | -1.09% | -0.68% | -1.24% | -0.05% | 1.34% | 0.36% | -0.76% | -1.48%
4 | CCn1c(-c2nonc2N)nc2c(C#CC(C)(C)O)nc(O[C@@H](CN)c3ccccc3)cc21 | 4.28% | -0.01% | 0.57% | 0.27% | 5.55% | 0.41% | 19.6% | 1.15% | 6.91% | 1.96% | 8.92% | -0.06% | 10.1% | 2.29% | -1.16% | -1.39% | -2.85% | -2.57% | -0.15% | -5%
5 | CCn1c(-c2nonc2N)nc2c(C#CCN)ncc(OCCCN)c21 | 1.94% | -2.47% | -2.94% | 1.03% | 2.03% | -6.6% | -0.9% | -2.47% | -0.76% | 7.73% | 7.15% | 0.22% | -2.12% | -0.45% | -3% | -6.06% | -3.37% | 2.31% | 2.06% | -0.42%
6 | COc1cc2c(cc1Nc1nc(Nc3ccsc3C(N)=O)c3cc[nH]c3n1)N(C(=O)CN(C)C)CCC2 | 2.06% | 1.77% | 5.17% | 1.69% | 3.88% | 83.9% | 85.4% | 5.49% | 8.21% | 22.9% | 66.8% | 7.36% | 10.6% | 0.79% | 1.32% | 0.16% | 3.39% | 0.44% | 1% | -7.26%
7 | COc1cccc(-n2ncc3c(N/N=C/c4ccncc4)ncnc32)c1 | 85.2% | 84.5% | 94.9% | 69.3% | 89% | 3.94% | 7.96% | 47.8% | 82.8% | -5.41% | 6.36% | 13.3% | 63.6% | 12.2% | 46.6% | 6.09% | 23.1% | -0.08% | 2.16% | 5.5%
8 | NS(=O)(=O)c1ccc(N/C=C2\C(=O)Nc3ccc4ncsc4c32)cc1 | 41.1% | 5.62% | 32.9% | 8.9% | 32.9% | 4.55% | 15.1% | 5.92% | 21.8% | -3.83% | 24.7% | 5.86% | 36.7% | 3.85% | 6.44% | 2.1% | 4.82% | -2.5% | 0.29% | 1.61%
9 | CCn1c(-c2nonc2N)nc2c(C#CC(C)(C)O)ncc(OCC3CCNCC3)c21 | 4.1% | 2.44% | 5.73% | -2.19% | 2.09% | -2.65% | 0.19% | -1.08% | -2.22% | -2.5% | -2.43% | -1.83% | -1.39% | -4.33% | 2.37% | 4.21% | 4.11% | -3.09% | -3.54% | 5.4%
10 | NS(=O)(=O)c1ccc(-c2ccc3c(NC(=O)C4CC4)n[nH]c3c2)cc1 | 15.1% | 4.41% | 8.81% | 8.32% | 14.2% | 2.73% | 3.11% | 6.43% | 7.09% | -4.27% | -2.63% | 1.89% | 6.01% | 4.98% | 3.87% | 0.27% | 1.67% | 1.8% | 1.47% | 6.64%
11 | NC(=O)c1sc(-n2cnc3cc(C(F)(F)F)ccc32)cc1OCc1ccccc1Br | 1.66% | 4.14% | 4.68% | 3.16% | 3.85% | 1.22% | 1.22% | 2.86% | 4.58% | -0.22% | 1.55% | 1.67% | 2.39% | -0.71% | 0.62% | 2.49% | 0.4% | 0.15% | -0.21% | -3.78%
12 | CCn1c(-c2nonc2N)nc2c(C#CC(C)(C)O)ncc(OC[C@@H]3CCCN3)c21 | 0.65% | 0.65% | -0.13% | 1.81% | -0.45% | -0.46% | 1.45% | 1.42% | 2.28% | 0.65% | 0.17% | 2.44% | 1.76% | 1.21% | -0.7% | 3.05% | 2.47% | 0.66% | 1.17% | -1.37%
13 | Fc1ccc(-c2ncn(C3CCNCC3)c2-c2ccnc(Oc3ccccc3)n2)cc1 | -0.9% | 1.35% | 2.58% | -2.46% | -4.75% | -2.73% | -0.15% | -2.93% | -3.16% | -4.72% | -3.54% | -3.23% | -0.29% | 0.89% | 2.13% | 2.9% | 3.59% | -4.26% | -4.63% | 1.9%
14 | Nc1nonc1-c1nc2cnccc2n1C1CCCCC1 | -0.01% | -0.51% | 2.63% | -0.08% | 7.12% | -2.37% | 2.16% | 1.35% | 3.74% | 4.13% | 4.86% | -1.07% | 0.24% | 1.92% | -1.58% | -5.22% | -3% | -0.64% | -0.36% | -1.78%
